The list is not random: actives were taken first. Their share in the collection is about 7.3%.
FMDV inh – blocks foot and mouth disease virus; actives 1.2% (n = 410,000); AID 1159524; Potency, µM (series often up to 57.9 µM), without a hit: top-dose activity change, negative = inhibition, usual class: inhibitors; FMDV antiviral cell-based qHTS; calls by dose curve; tested in HEK293T cells; note: read-out not given here; potency is the fitted concentration of half-maximal effect; nearly all actives have a fitted effect of over 45% in size
HCV inh – inhibitors of hepatitis C virus infection; Huh7.5.1 HCVcc-Cre infection, luciferase reporter, 44 h; Potency, µM (series often up to 41.8 µM), for inactives: at the top dose activity change, negative = inhibition, hits mostly inhibitors; actives 3.4% (n = 340,000); AID 651820; note: potency is the fitted concentration of half-maximal effect
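Infectious HCV cell culture screen: compound-treated cells (1,000/well, pre-plated 4 h) are infected with HCVcc-Cre at roughly 0.5 moi and grown 44 h. Infection is quantified by luciferase signal after 15 min substrate incubation at room temperature.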
HCMV inh – human cytomegalovirus inhibition | HFF cells, HCMV-luciferase reporter, 72 h; hits give low values | activity change, negative = inhibition, % at 57.5 µM | actives 4.5% (n = 410,000); in the data active = activity change below about -60%; inconclusive = no clear call, values can overlap the other calls; inactive = above about -39%
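HFF cells seeded 16 h at 37C, treated with compounds, infected with luciferase-reporter HCMV at MOI 1 PFU/cell; luciferase read at 72 h post infection, normalized to buffer-only and Salinomycin controls.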
AmpC detergent – inhibitors of E. coli AmpC beta-lactamase with detergent; P00811; AmpC hydrolysis of nitrocefin, absorbance 480 nm, 0.01% Triton; Potency, µM (doses to about 114 µM), for inactives: at the top dose activity change, negative = inhibition, usual class: inhibitors; actives 0.041% (n = 370,000);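 note: potency is the fitted concentration of half-maximal effect; 0% = no-compound wells and -100% = no-enzyme wells; nearly all actives have a fitted effect of over 25% in size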
Target sequence (P00811 whole entry, looked up): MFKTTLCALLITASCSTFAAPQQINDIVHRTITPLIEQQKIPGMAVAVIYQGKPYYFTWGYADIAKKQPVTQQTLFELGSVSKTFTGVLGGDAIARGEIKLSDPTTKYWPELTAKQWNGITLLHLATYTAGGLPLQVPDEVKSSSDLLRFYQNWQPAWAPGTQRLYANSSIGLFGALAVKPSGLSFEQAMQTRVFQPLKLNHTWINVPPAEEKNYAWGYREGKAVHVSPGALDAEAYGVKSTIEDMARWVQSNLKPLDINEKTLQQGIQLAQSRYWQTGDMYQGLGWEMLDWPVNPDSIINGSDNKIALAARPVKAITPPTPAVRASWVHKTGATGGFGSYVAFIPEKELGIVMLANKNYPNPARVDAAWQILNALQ
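AmpC (5.3 nM in the dispensed reagent) in 20 mM phosphate pH 7.0 with 0.01% (detergent screen) or 0.0001% Triton X-100 was preincubated with compounds for 15 min at room temperature. Nitrocefin was then added from an 800 uM solution, and hydrolysis was followed at 480 nm.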
AmpC no deterg – blocks E. coli AmpC beta-lactamase in detergent-free assay; P00811; AmpC nitrocefin hydrolysis, absorbance 480 nm, 0.0001% Triton; Potency, µM (titrated, usually from 57.1 µM), for the others: at the top dose activity change, negative = inhibition, actives largely listed as inhibitors; actives 0.52% (n = 330,000); AID 485341;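 note: potency is the fitted concentration of half-maximal effect; plate controls were no compound for no effect and no enzyme for full effect; nearly all actives have a fitted effect of over 20% in size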
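20 mM phosphate pH 7.0 + 0.01% (detergent screen) or 0.0001% Triton X-100; 5.3 nM AmpC reagent; cpd preinc 15 min RT; nitrocefin (800 uM stock) to start; A480 q20 s × 4 min; Activity was normalised to no-enzyme and no-compound control wells.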
An asterisk follows results filed as active; ? = inconclusive; / = not tested or not shown; + = active, no number. Unless noted, calls come from the whole dose curve; as a rule, active = well fitted curve in the direction sought with a large enough effect; inconclusive = small, poorly fitted or top-dose-only effect, or another doubt; inactive = no such curve, though single readings can be large; an effect the other way counts as inactive or inconclusive. Unless noted, % is set by controls: 0 for no effect and ±100 for the full control effect.

SMILES	FMDV inh	HCV inh	HCMV inh	AmpC detergent	AmpC no deterg
COc1ccc(NC(=O)Cn2c(=O)cnc3ccccc32)cc1S(=O)(=O)N1CCCCC1	-10%	?	13	-18%	-50%
CCN1CCN(C(c2cccc(OC)c2OC)c2nnnn2Cc2ccco2)CC1 (centres undefined)	-8%	-9%	-83*	1%	0%
Cn1c(=O)c2c(nc(Br)n2Cc2ccccc2Cl)n(C)c1=O	?	?	-29	?	-2%
COc1ccc(N(CC(=O)Nc2ccc(OC)c(OC)c2)S(=O)(=O)c2ccccc2)cc1Cl	-18%	13µM*	59	3%	37%
CN(CC1CCCO1)S(=O)(=O)c1ccc(C(=O)Nc2nc3cc4c(cc3s2)OCO4)cc1 (centres undefined)	0%	?	-85*	?	15%
CCC(Sc1nc2nccnc2c(=O)n1Cc1ccc(C)cc1)C(=O)NC1CCCCC1 (centres undefined)	3%	/	-36	13%	/
CCN(c1ccccc1)S(=O)(=O)c1ccc(Oc2ccc(C(C)=O)cc2OC)nc1	-29%	13µM*	-38	?	30%
CCOC(=O)c1nn(-c2ccc(C)cc2)c(C)c1C(C)=O	8%	-24%	51	4%	/
Cc1ccc(CNc2ncnc3sc(C(=O)N4CCCCC4c4cccnc4)c(C)c23)o1 (centres undefined)	0%	/	/	/	/
OCc1cnc(SCc2cccc(F)c2)n1Cc1ccc(F)cc1	-10%	/	-71*	5%	/
O=C(NCc1ccccc1C(F)(F)F)c1cccc2c1C(=O)c1ccc(N3CCOCC3)cc1S2(=O)=O	4%	-6%	-13	/	6%
Cc1ccc(CN2CCOc3ccc(C(C)(O)COc4ccccc4)cc3C2)o1 (centres undefined)	-9%	/	/	/	/
CCOc1ccc(NC(=O)NC(C)c2c(-n3cccc3)sc3c2CCN(CC)C3)cc1 (centres undefined)	10%	/	-79*	12%	/
CCOc1ncccc1C(=O)OCC(=O)Nc1ccc(C)c(S(=O)(=O)N2CCOCC2)c1	19%	2.8µM*	-4	2%	27%
CN1OC(C)(CC(=O)NCc2nccs2)N=C1c1cccc(Br)c1 (centres undefined)	/	/	-11	/	/
CN(c1ccc(OCC(=O)Nc2ccccc2C(=O)O)cc1)S(=O)(=O)c1ccc(Cl)cc1	-1%	-8%	-82*	/	-17%
COc1ccccc1NC(=O)N[C@H]1CC[C@@]23CCCN2C(=O)CCC[C@H]3C1Cc1ccccc1 (some centres undefined)	/	/	-14	/	/
COC(=O)c1ccccc1NC(=O)c1ccc2c(c1)OCCO2	19%	10µM*	45	-11%	-28%
CN(Cc1ccccc1)C(=O)COC(=O)c1cc2ccccc2oc1=O	-6%	4%	-4	/	-20%
CCN(CC)CCNc1ncnc2c1sc1nc(N3CCCC3)c3c(c12)CC(C)(C)OC3	?	2µM*	-25	-4%	173%
Cc1nc(Nc2ccc(S(N)(=O)=O)cc2)sc1C(=O)Nc1ccccc1	?	?	-69*	-13%	-25%
CC(C)(C)C(=O)Nc1sc2c(c1C#N)CCC2	7%	-26%	?	1%	-12%
COc1ccc2ccccc2c1/C=N/NC(=S)Nc1cc(S(=O)(=O)N2CCOCC2)ccc1N1CCOCC1	-19%	?	-34	-3%	-9%
COc1cc(C)ccc1NC(=O)Cc1csc(NC(=O)Nc2ccccc2OC)n1	?	8.9µM*	-10	0%	-28%
COc1cc(/C=C2/CCCC(C(=O)C(F)(F)F)=C2O)ccc1O	-10%	6%	-14	4%	-25%
SMILES	FMDV inh	HCV inh	HCMV inh	AmpC detergent	AmpC no deterg
C=CC[C@H](CC(=O)N(CCO)Cc1ccccc1)C(=O)N[C@H](COC(=O)[C@@H](CC=C)Cc1ccc(F)cc1)C(C)(C)C	?	?	126	/	220%
CC(C)C(NS(C)(=O)=O)c1nnc2n1CCN(Cc1ccnc3ccccc13)CC2 (centres undefined)	-5%	/	/	/	/
COc1ccccc1C(C(=O)NC1CCCC1)N(C(=O)c1csnn1)C1CC1 (centres undefined)	-5%	0%	-34	-6%	-2%
CC1(c2ccccc2)NC(=O)N(CC(=O)Nc2nc(-c3ccccn3)cs2)C1=O (centres undefined)	5%	?	4	-14%	-18%
CC(NC(=O)c1ccco1)c1nnc2n1CCN(Cc1ccc(N(C)C)cc1)CC2 (centres undefined)	-4%	/	/	/	/
CCOC(=O)c1ccc(NC(=O)CSC2=NN3CCCC(=O)N=C3S2)cc1	-17%	?	-14	?	-11%
O=S(=O)(Nc1ccc(Cl)cc1)c1ccc(N2CCOCC2)c(NC(=S)NCCN2CCOCC2)c1	94%	-9%	-22	-11%	41%
Cc1ccc(S(=O)(=O)CCc2nc3ccccc3[nH]2)cc1	5%	-1%	-69*	-5%	-20%
O=C(NN1CCN(Cc2ccccc2Cl)CC1)c1ccc(Cl)cc1	?	4%	-61*	?	-19%
CC(=O)Nc1ccc2c3c(cccc13)C(=O)N(c1ccccc1)C2=O	19%	-6%	-60*	1%	-8%
CC(=O)c1ccc(F)c(-c2cc(C)cc3c2OC(CNC(=O)C[C@@H]2C[C@@H](C)NC(=S)N2)C3)c1 (some centres undefined)	-9%	/	/	/	/
Nc1ccc(Br)c2cccnc12	-7%	?	-26	8%	-19%
Cc1ccc2c(c1)CC(C)N2S(=O)(=O)c1nnc(NC(=O)C(C)C)s1 (centres undefined)	-7%	/	0	-4%	/
O=C(COC(=O)c1cccc(S(=O)(=O)N2CCc3ccccc32)c1)NCc1ccco1	2%	15%	-96*	-5%	-20%
O=C(CN1CCCC1c1ccc2c(c1)OCCO2)NC(=O)Nc1ccccc1F (centres undefined)	-6%	?	-18	?	-6%
Cn1c(/N=C/c2c(O)ccc3ccccc23)nc2ccccc21	1%	-2%	-85*	5%	-25%
Cc1ccc(Cc2nc3ccccc3nc2SCC(=O)Nc2ccc3c(c2)OCO3)cc1	6%	/	-66*	19%	/
CCOC(=O)Cc1cc(=O)n2[nH]c(C(C)(C)C)cc2n1	-18%	1%	-3	8%	-16%
Cc1cccn2c(=O)c(C=O)c(Nc3ccccc3)nc12	-2%	?	/	3%	-17%
CC(Oc1ccc(F)cc1)C(=O)N1CCC(c2nc3ccccc3s2)CC1 (centres undefined)	?	/	-30	4%	/
CCN(c1ccccc1)S(=O)(=O)c1ccc(Oc2ccc([N+](=O)[O-])cc2)nc1	-29%	?	-35	-10%	-54%
O=C(c1ccc2c3n(nc2c1)-c1ccc(Cl)cc1CO3)N1CCCCC1	71%	0%	110	1%	80%
CCc1ccc(NS(=O)(=O)c2ccc3oc(=O)ccc3c2)cc1	20%	-22%	-66*	-1%	-18%
COc1ccc(N(Cc2cc3ccccc3[nH]c2=O)C(=O)C2CCCO2)cc1 (centres undefined)	-25%	7%	-65*	8%	13%
CCC(C)Sc1ccc([C@@H]2[C@@H]3C(=O)N(C)C(=O)[C@@H]3[C@]3(C(=O)OC)CCCCN23)cc1OC (some centres undefined)	-19%	-5%	70	?	174%
